These results are taken from PubChem BioAssay AID1986 (Sanford-Burnham Center for Chemical Genomics, 2009).

One may read the inhibition as the change of the read-out against control, counted positive when it falls.

Where “and” joins values, the source holds several entries; their conditions need not be identical. Equal values may be shown once. In all, about 290,000 compounds went through this assay and about 890 (0.31%) were called active. No stated cut-off is given here; in the data, active means inhibition mostly above about 52% (no sharp cut-off); inactive means mostly below about 76%. For the sample, actives were picked, then their nearest neighbours and some compounds at random. Where a structure was tested more than once in an assay, its records may differ in their call.

This experiment is described as follows: cell-free HIV fusion peptide-binding blockers – biochemical, uHTS, fluorescence dequenching, primary screen (AID 1986). To be noted: 30 min, stronger effect = higher value.
Where [1] appears, read: measured here: repeat confirmation average inhibition, at 18.6 µM.

For `COc1cccc2c(=O)c(C(=O)O)c[nH]c12`, the inhibition (at 20 µM) is 2% (inactive). Regarding `COc1ccc2nc(N/C(N)=N/C(=S)Nc3cccc(C)c3)nc(C)c2c1`, the inhibition (at 20 µM) was 1.7% (inactive). With `Cc1cc2ncc(C(N)=O)cn2n1`, for the setting “at 20 µM”, the inhibition was -1.8% (inactive).

With `Cc1ccc(CNS(=O)(=O)c2ccc(F)c(F)c2)n1C`, where the note is “at 20 µM”, the inhibition is -1.8% (inactive).

Regarding `Cc1ccc(/C=N/N=C/c2ccc(C)cc2)cc1`, the inhibition (at 20 µM) is 0.6% (inactive). Still for that read-out and setting: under `Cc1cccc(NC(=O)CN2C(=O)CCS(=O)(=O)c3ccccc32)c1C` stands 0% (inactive); under `Cc1ccccc1SCC(=O)Nc1cccc(C#N)c1`, 8.4% (inactive). Take `CN(Cc1nccn1C)C(=O)CC1C(=O)NCCN1Cc1ccc(F)cc1Cl` (stereo not drawn): the inhibition (at 20 µM) is -0.5% (inactive). `CCCOc1ccc(-c2cc(C(F)(F)F)c(C#N)c(SCC(=O)O)n2)cc1`: under “at 20 µM”, the inhibition was 29.9% (inactive). Same read-out and setting: under `CCN(CC)c1ccc2cc(C(N)=O)c(=N)oc2c1` stands 136% (inactive); under `O=c1cc(O)c2sc(Nc3ccc(F)c(Cl)c3)nc2[nH]1`, 51.4% (active); under `Cc1ccc2nc(/C(C#N)=C\c3ccc(N4CCOCC4)o3)[nH]c2c1`, 28% (inactive).

In the case of `COc1cccc(/C=N\NC(C)=O)c1OC/C=C/c1ccccc1`, the inhibition (at 20 µM) is 0.3% (inactive). Same read-out and setting: the result for `O=C1CC(c2ccccc2)=NN1c1nc(-c2ccccc2)cs1` reads 58% (active); that for `NC(=O)C1=C[C@H](c2ccc(C(F)(F)F)cc2)C[C@H](OCCCCO)O1`, -0.7% (inactive). As for `Cc1ccc(NC2=NCC(=O)N2c2ccc3c(c2)OCCO3)c(C)c1`, for the setting “at 20 µM”, the inhibition was 0.4% (inactive). Still for that read-out and setting: the result for `O=S(=O)(c1ccccc1)N1CCN(c2nnc(-c3ccccc3)c3ccccc23)CC1` reads 0% (inactive); that for `Cc1ccc(C(C(=O)NC2CCCCC2)N(Cc2ccco2)C(=O)Cn2cnc3ccccc32)cc1` (stereo not drawn), -1.8% (inactive). Still for that read-out and setting: the result for `O=C1c2ccccc2C(=O)N1Cc1cc(Cl)c(O)c([N+](=O)[O-])c1` reads -1.1% (inactive); that for `COc1cc(/C=C2/C(=N)N3C(=NC2=O)SN=C3S(C)(=O)=O)ccc1OS(=O)(=O)c1ccc(C)cc1`, 72.4% (active); that for `CC(C)NC(=O)/C(C#N)=C\c1ccc(N(C)C)c(Br)c1`, 0.3% (inactive). With `CCCCN1C(=O)/C(=C/C=C2\N(C)c3ccccc3C2(C)C)SC1=S`, for the setting “at 20 µM”, the inhibition was -0.3% (inactive). As for `O=C(/C=C/c1cc([N+](=O)[O-])ccc1OC(F)F)Nc1cccc2ccccc12`, the inhibition (at 20 µM) was 1.3% (inactive). For the molecule `COCC(C)n1c(SCC(=O)c2cc(C)n(C)c2C)nc2ccccc2c1=O` (stereo not drawn), the inhibition (at 20 µM) was 0.2% (inactive). The same measure, in the same setting: under `Cc1cc2c(n1-c1ccc(C(=O)O)cc1)CCCCC2` stands 57.7% (active); under `CNC(=S)N1CCN(S(=O)(=O)c2ccc3ccccc3c2)CC1`, -0.9% (inactive).

With `O=C1/C(=C/c2cccs2)CCC/C1=C\c1cccs1`, under “at 20 µM”, the inhibition is 31.9% (inactive).

For the molecule `CC1C(=O)N2CCCc3cc(NS(C)(=O)=O)cc1c32` (stereo not drawn), under “at 20 µM”, the inhibition was 2.3% (inactive). Still for that read-out and setting: the result for `Cc1ccccc1CSc1n[nH]c(NS(=O)(=O)c2ccccc2)n1` reads -0.6% (inactive). For the molecule `N=C1S/C(=C\c2ccc(-c3cccc(Cl)c3)o2)C(=O)N1c1nccs1`, the inhibition (at 20 µM) is 68.1% (inactive) and the inhibition under setting [1] was 15.5%. The matching figures for `COc1cc(/C=C2/C(=O)NN(c3cccc(Cl)c3)C2=O)cc(Br)c1O`: 102% (active) and 95.1%. `CSCc1ccc(C(=O)NC2CC(C)(C)Cc3c2cnn3-c2ccc(F)cc2)o1` (stereo not drawn): the inhibition (at 20 µM) was 1.2% (inactive). On the same count and under the same terms, under `Cc1ccc(N=Cc2cccc(O)c2O)c(C)c1` stands -1.8% (inactive). Same read-out and setting: the result for `Cc1ccc(S(=O)(=O)/N=C2/NC(=O)/C(=C/c3ccccn3)S2)cc1` reads 13% (inactive); that for `NS(=O)(=O)c1ccc(N=Nc2ccc(O)c3ncccc23)cc1`, -1.1% (inactive). The same measure, in the same setting: under `CC(C)N1CC=C2C(C#N)=C(N)C(C#N)(C#N)[C@H](c3ccoc3)[C@H]2C1` stands 123% (active); under `S=c1[nH]nc(-c2ccco2)n1/N=C/C=C/c1ccccc1`, 3.2% (inactive); under `N#Cc1c(-c2ccccc2)cc(-c2ccco2)c(C#N)c1N`, 70.5% (active). On to `O=C(O)c1cc(-c2ccco2)nc2ccc(Br)cc12`, for which the inhibition (at 20 µM) is 51.2% (inactive) and 65% (active); the inhibition under setting [1] worked out at 11.6%. On to `CC(=O)Nc1ccc2c(c1)nc(CCN1CCN(C)CC1)n2C`, for which the inhibition (at 20 µM) is -1.1% (inactive). As for `COc1ccc(NC(=O)/C(C#N)=C\C=C\c2ccco2)cc1`, the inhibition reads like this: (at 20 µM) 73.2% (inactive); under setting [1], -0.6%. For the molecule `CCC1=NN2C(=N)/C(=C/c3ccc(OS(=O)(=O)c4ccc(C)cc4)c(OC)c3)C(=O)N=C2S1`, where the note is “at 20 µM”, the inhibition was 46.6% (inactive). Still for that read-out and setting: under `N#Cc1c(NC(=S)NC(=O)c2ccccc2)sc2c1CCC2` stands 14.9% (inactive); under `CCOC(=O)C1Nc2ccc(C(=O)O)cc2C2C=CCC12` (stereo not drawn), 38% (inactive). The same measure, in the same setting: the result for `CCN(CC)CCCNC(=O)CNC(=S)N(CCCN1CCOCC1)Cc1cccs1` reads -0.5% (inactive).

Turning to `Cc1ccc(NC(=S)NCCN(C2CCCCC2)C2CCCC2)cc1C`, the inhibition (at 20 µM) was 0.4% (inactive).

On to `O=c1cc(O)c2sc(Nc3ccc(Cl)c(F)c3)nc2[nH]1`, for which, for the setting “at 20 µM”, the inhibition is 46.9% (inactive). On the same count and under the same terms, under `COc1cccc(-c2nc(Cc3ccc(OC)c(OC)c3)no2)c1` stands 2.1% (inactive); under `COC(=O)Cn1c2ccc(OC)cc2c2nc3ccccc3nc21`, 9.1% (inactive); under `COc1ccc(CNC(=O)Cc2cn(C)c3ccccc23)c(OC)c1`, 0% (inactive).

For `O=C(O)c1ccc2c(c1)C1C=CCC1C(c1ccncc1)N2` (stereo not drawn), the inhibition (at 20 µM) is 24.6% (inactive). Still for that read-out and setting: the result for `COc1cccc(/C=c2\s/c(=C/C(=O)c3ccc(C)cc3)[nH]c2=O)c1OC` reads 4.7% (inactive); that for `COc1ccc(-n2c(O)c(/C=N/n3cnnc3)c3ccccc3c2=O)cc1`, -1% (inactive). Still for that read-out and setting: under `O=c1c2cccc3c(N4CCOCC4)ccc(c32)c2nc3ccccc3n12` stands 113% (active). On to `Cn1c(=O)c2cc(S(=O)(=O)NCCC(=O)NC3CCCCCCC3)ccc2n(C)c1=O`, for which the inhibition (at 20 µM) was 70.9% (active). For the molecule `N#C/C(=C/c1ccc(N2CCCCCC2)o1)c1cccc(F)c1`, under “at 20 µM”, the inhibition is 3.6% (inactive). On to `Cc1ccc(S(=O)(=O)/N=C2/NC(=O)/C(=C\c3cc(Br)cc(Br)c3O)S2)cc1`, for which the inhibition is 94.7% (active) (at 20 µM) and 132% under setting [1]. In the case of `Cc1ccc(/C=C(\CCC(=O)O)c2nc3ccccc3s2)cc1[N+](=O)[O-]`, the inhibition (at 20 µM) was 27.3% (inactive). On the same count and under the same terms, under `O=S(=O)(Nc1ccc(-c2csc(-c3ccccc3)n2)cc1)c1ccc(F)cc1` stands 0% (inactive). As to `O=c1[nH]c(-[n+]2ccccc2)c(/C=N/NC([S-])=Nc2ccccc2)s1`, the inhibition (at 20 µM) was 97.7% (inactive) and the inhibition under setting [1] was 27.6%.

For the molecule `CCCCNC(=O)CC1N=C2c3ccccc3N=C(SCC(=O)Nc3ccccc3OC)N2C1=O` (stereo not drawn), the inhibition (at 20 µM) was 1.1% (inactive). For the molecule `O=C(O)c1ccc(-n2ncc3c2/C(=C/c2cccc([N+](=O)[O-])c2)CC3)cc1`, the inhibition (at 20 µM) is 66.7% (active). Regarding `O=S(=O)(O)c1cccc2c(N=Nc3ccc(O)c4ncccc34)cccc12`, the inhibition (at 20 µM) is 64.9% (active). Same read-out and setting: under `O=C(O)C(Cc1ccccc1)N1C(=O)/C(=C/c2ccccc2)SC1=S` (stereo not drawn) stands 21.1% (inactive); under `O=C(Nc1nc(-c2ccccc2)cs1)c1ccccc1NS(=O)(=O)c1ccc(F)cc1`, 71.5% (active); under `Cc1ccc(/C=C(/C#N)C(=O)NC(C)c2ccccc2)o1` (stereo not drawn), 3.2% (inactive).

For the molecule `O=C(O)c1cc(-c2ccc(/C=c3\sc4nc5ccc(Br)cc5n4c3=O)o2)ccc1Cl`, the inhibition (at 20 µM) is 68.1% (active). As to `COC(=O)C1CCCCN1C(=O)c1cccc(OC2CCN(C(=O)C3CC3)CC2)c1` (stereo not drawn), the inhibition (at 20 µM) is 1.5% (inactive). On the same count and under the same terms, the result for `COc1cc([N+](=O)[O-])ccc1NC(=O)N1CCCCCC1` reads -0.4% (inactive). The same measure, in the same setting: the result for `COc1cc(/C=C(\C#N)C(=O)c2c(C)[nH]c3ccccc23)cc(OC)c1OC` reads -1.7% (inactive); that for `CC1=NN(c2ccccc2)C(=O)/C1=C\c1c(C)[nH]n(-c2ccccc2)c1=O`, -0.3% (inactive); that for `COc1ccc(/C=C2\SC(=N)N(c3nccs3)C2=O)cc1OC`, 13.9% (inactive). For the molecule `COc1cc(N2CCCC2)c(OC)cc1/C=C(/C#N)c1cccc(F)c1`, for the setting “at 20 µM”, the inhibition was 57.2% (active). On to `COc1cc(C2CC(=O)Nc3c2c(=O)nc2c(C)cccn32)cc(OC)c1OC` (stereo not drawn), for which the inhibition (at 20 µM) was 0% (inactive). Take `Cn1c(=O)oc2cc(S(=O)(=O)N3CCCC(C(=O)N4CCc5ccccc5C4)C3)ccc21` (stereo not drawn): the inhibition (at 20 µM) was 2.2% (inactive). The same measure, in the same setting: under `COc1cccc(/C=N/NC(=O)c2[nH]c(C)c(C(=O)N/N=C/c3cccc(OC)c3O)c2C)c1O` stands 4.6% (inactive).

As for `Nc1nnc(SCc2ccc([N+](=O)[O-])cc2)s1`, where the note is “at 20 µM”, the inhibition was 0.4% (inactive). In the case of `CCCCNC(=O)Nc1nnc(SCC(=O)OCC)s1`, the inhibition (at 20 µM) was -2.1% (inactive). Still for that read-out and setting: under `CCCOc1ccc(-c2nn(-c3ccccc3)cc2/C=C2\SC(=S)N(C3CCS(=O)(=O)C3)C2=O)cc1` (stereo not drawn) stands -1.7% (inactive). On to `Nc1ccc(Cc2ccc(N)c(C(=O)O)c2)cc1C(=O)O`, for which, under “at 20 µM”, the inhibition is 5.8% (inactive).

In the case of `CC(C)NC(=O)/C(C#N)=C\c1ccc(N(C)C)o1`, the inhibition reads like this: (at 20 µM) 78.6% (active); under setting [1], 59.9%. The matching figures for `Cc1cc(C)c2nc(-c3ccccn3)cc(C(=O)Nc3ccc(S(=O)(=O)Nc4cc(C)on4)cc3)c2c1`: 59% (inactive) and 21.6%. On to `CCc1cccc(NC(=O)CN(C)S(=O)(=O)c2cccs2)c1`, for which, under “at 20 µM”, the inhibition was 27.6% (inactive). On to `COc1ccc(OC)c(N=Cc2c(O)c3ccccc3oc2=O)c1`, for which the inhibition (at 20 µM) was 37.7% (inactive). The same measure, in the same setting: under `S=C(Nc1ccc(Oc2ccccc2)cc1)N1CCOCC1` stands -0.2% (inactive); under `O=C(N/N=C/c1cccc([N+](=O)[O-])c1)c1ccc2nc[nH]c2c1`, -2.3% (inactive); under `COc1ccc(C(=O)c2cc3cccc(OC)c3o2)cc1`, -1% (inactive).

For `CCS(=O)(=O)C1=NN2C(=N)/C(=C\c3ccc(OS(=O)(=O)c4ccccc4)cc3)C(=O)N=C2S1`, the inhibition (at 20 µM) is 39.1% (inactive). The same measure, in the same setting: under `Cn1c(SCC(=O)Nc2ccc3c(c2)OCCO3)nnc1C1CC1` stands 0.2% (inactive); under `Cc1ccc(NC(=O)Cn2cnc3sc(C(=O)NCc4ccco4)c(C)c3c2=O)cc1Cl`, -1.5% (inactive). Still for that read-out and setting: the result for `Cc1ccccc1OCc1nc(-c2ccc(-n3cccc3)cc2)no1` reads 3.2% (inactive); that for `COc1ccc(/C=C2/SC(c3ccc(C)cc3)=NC2=O)cc1OC`, 0.3% (inactive). Turning to `C/C=C\C=C/C(=O)Nc1cccc(C2=NOC3(C2)C[C@H](C(N)=O)N(C(=O)c2ccc(OC)cc2)C3)c1` (stereo partly drawn), the inhibition (at 20 µM) is 5.2% (inactive). Still for that read-out and setting: under `CCN(CC)CCCC(C)Nc1c2ccc(Cl)cc2nc2ccc(OC)cc12` (stereo not drawn) stands 62.2% (active); under `COc1ccc(OCC(=O)Nc2ccncc2)cc1`, 1.1% (inactive).
